Measured values as given in PMC5540273 (PLoS ONE, 2017).

Experiments:
Settings in all cases: concentration: 1 μM,replicates: in singlicate; n = 1
PIP5K1A = system: PIP5K1A
PIP5K1C = system: PIP5K1C
PIP5K2B = system: PIP5K2B
PIP5K2C = system: T1, PIP5K2C
T1 construct: gene PIP4K2C

PKAC-alpha = system: T2, PKAC-alpha
T2 construct: gene PRKACA

PKAC-beta = system: T3, PKAC-beta
T3 construct: gene PRKACB

PKMYT1 = system: PKMYT1
PKN1 = system: PKN1
PKN2 = system: PKN2
PLK1 = system: PLK1
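Note: KINOMEscan kinase panel screen.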

Row | SMILES | %Inh (PIP5K1A) [%] | %Inh (PIP5K1C) [%] | %Inh (PIP5K2B) [%] | %Inh (PIP5K2C) [%] | %Inh (PKAC-alpha) [%] | %Inh (PKAC-beta) [%] | %Inh (PKMYT1) [%] | %Inh (PKN1) [%] | %Inh (PKN2) [%] | %Inh (PLK1) [%]
1 | COc1cc(Nc2nccc(N3CCC(NC(=O)c4cccc(C#N)c4)C3)n2)cc(OC)c1OC (stereo not shown) [GSK1379751] | 0 | 47 | 0 | 94.5 | 0 | 0 | 0 | 0 | 0 | 0
2 | CS(=O)(=O)c1cccc(CNc2nc(Nc3ccc4c(c3)[C@@H]3C[C@@H]4CNC3=O)ncc2C(F)(F)F)c1 | 52 | 48 | 93.3 | 52 | 0 | 0 | 0 | 56 | 22 | 0
3 | CC(=O)Nc1ccc(-c2cc3ncnc(SCC(=O)O)c3s2)cc1 | 0 | 70 | 0 | 46 | 0 | 0 | 25 | 12 | 5 | 0
4 | COc1ccc(Nc2nccc(N3CCC(NC(=O)c4cccc(C#N)c4)C3)n2)cc1 (stereo not shown) [GSK1379730] | 4 | 35 | 0 | 23 | 12 | 9 | 0 | 37 | 0 | 0
5 | COC(=O)c1cccc(NC(=O)NC2CCN(c3ccnc(Nc4cc(OC)c(OC)c(OC)c4)n3)C2)c1 (stereo not shown) [GSK1379767] | 22 | 64 | 10 | 90.7 | 0 | 0 | 6 | 7 | 0 | 8
6 | Cc1nnc(-c2ccc3occ(-c4ccc(S(C)=O)cc4)c3n2)o1 (stereo not shown) | 9 | 10 | 0 | 43 | 0 | 0 | 64 | 0 | 0 | 0
7 | CCn1c(-c2nonc2N)nc2cncc(Br)c21 [SB-738004] | 54 | 53 | 28 | 38 | 11 | 0 | 6 | 0 | 4 | 18
